The full ranking holds about 5,800 sequences; the median of “enrichment r” is about 0.68, and the highest 2% start at about 11. For the sample, the highest values were picked, then their nearest neighbours and some sequences at random.
T1: UNK ZnF1-6 (called full-length) (human, UniProt Q9C0B0 30-357)
T1 sequence: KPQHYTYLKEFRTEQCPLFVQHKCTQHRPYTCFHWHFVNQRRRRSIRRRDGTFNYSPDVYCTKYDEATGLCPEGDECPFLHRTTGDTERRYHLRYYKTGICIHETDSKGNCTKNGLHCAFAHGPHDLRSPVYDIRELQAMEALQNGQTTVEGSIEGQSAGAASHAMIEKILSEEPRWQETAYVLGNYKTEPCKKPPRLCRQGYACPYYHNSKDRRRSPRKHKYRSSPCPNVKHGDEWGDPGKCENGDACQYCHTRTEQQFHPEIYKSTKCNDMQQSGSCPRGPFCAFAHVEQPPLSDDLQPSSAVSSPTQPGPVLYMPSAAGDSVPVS

B1: chr3:115809552:115809653:-|3pUTR|ENSG00000185565|unk|total|mutant (ssRNA)
RNA: GGGAGUUCUACAGUCCGACGAUCCUCCCUCACCUCUCCUCACCUCCACCCCCUCCCCAGAGCACCCGUCAUGCCGCAAAUGCCCGGAAGUGCCAUUUUCAUUUUCUCCACUGUGCGUGUGUGCUCAAGUCUUUCGCUCUCACGCAACAGAGGAUUGAGCAUCA
B2: chr4:145760401:145760502:-|3pUTR|ENSG00000151612|unk|FALSE|unique (ssRNA)
RNA: GGGAGUUCUACAGUCCGACGAUCUCCGUACUUUUCUCUGAAAGGAAUCUUGUCUUGUUAAACCCUAAAGAGAGUGUCCUUAAUAGCAAUCAGCACUUGUAAGCUUAUAUACUGGUGCAUUUGGUUUUCUGUUGGGUGAAUGCGCAACAGAGGAUUGAGCAUCA
B3: chr11:2944997:2945113:-|3pUTR|ENSG00000205531|unk|FALSE|unique (ssRNA)
RNA: GGGAGUUCUACAGUCCGACGAUCCUGUGUAGAGUAGGGCCCUGUUCUCCUUAGGAUGUUGCUUCUUGAUUUUUUUUUUUUUUUAGGGGUGGGUCAGGGUUGUGACACACCAGCCCAGGUGAGAGCUGCUGCGGGUCACCUCAUCAACAGAGGAUUGAGCAUCA
B4: chr12:53210768:53210868:-|3pUTR|ENSG00000172819|msi1_unk|FALSE|overlapping (ssRNA)
RNA: GGGAGUUCUACAGUCCGACGAUCAGGGGGGAUGCUGCUUAGCUGAUCCCGCCCUGACCCAGAGGAAGCCUCUAUUUAUUUAUUAGCUUUUGUUUACACCGUGGAAUUGACCCCUUCCUCCAGGGGUCUUGGGUGGGGGAGCCCCAACAGAGGAUUGAGCAUCA
B5: chr17:27756765:27757353:-|three_prime_utr|ENSG00000007171|control|control|control (ssRNA)
RNA: GGGAGUUCUACAGUCCGACGAUCCAAGUCUUAUUUCCUCAACGUUGCUCCCCAUCAAGCCCUUUACUUGACCUCCUAACAAGUAGCACCCUGGAUUGAUCGGAGCCUCCUCUCUCAAACUGGGGCCUCCCUGGUCCCUUGGAGCAACAGAGGAUUGAGCAUCA
B6: chr17:49053040:49053141:+|3pUTR|ENSG00000159217|unk|FALSE|unique (ssRNA)
RNA: GGGAGUUCUACAGUCCGACGAUCCUCAGCUCCUGUGAGGGGUCUGGUUAGGAGAGAGCCAUUUUUAAGGACAGGGAGUUUUAUAGCCCUUUUCUACUUUCCUCCCCUCCUCCCAGUCCUUAUCAAUCUUUUUUCCUUUUUCCUCAACAGAGGAUUGAGCAUCA
B7: chr12:56205560:56205676:-|3pUTR|ENSG00000181852|unk|FALSE|unique (ssRNA)
RNA: GGGAGUUCUACAGUCCGACGAUCCUCUUGUGGCACAGGCCAUAAUUGUUCCAUAGACCCCUCUCUAGCCCUGUGACUGUAGUUAGUUACUUUGAUAAUUUUCUUUGGCCAUUGUUUGUUUAUAUUUCACAAACUCCACCUACUCAACAGAGGAUUGAGCAUCA
B8: chr19:12699869:12699961:-|3pUTR|ENSG00000105576|msi1_unk|FALSE|overlapping (ssRNA)
RNA: GGGAGUUCUACAGUCCGACGAUCGAGGGUGGGGGUGUAGUUACUUCCCAGUUGGCCAGAAAACUGGGCCUUGCAGACCCCCUUAGCAUUUUUUCCCUUUUUUUCCUUCCCUGCUUUCUACUUCUUUGGGGAGCCCCUUGUGUUCAACAGAGGAUUGAGCAUCA
B9: chr15:74955373:74955475:-|3pUTR|ENSG00000178718|unk|FALSE|unique (ssRNA)
RNA: GGGAGUUCUACAGUCCGACGAUCGGACAGUUUUCCUUUCUAGUUUUCUUUCCCCUGCUUCAGAGGAGCAUCUCUGAGGGUUCUAGCUCUUUUAACACCCCUUUUCCCCCUGCUGGCCCAGAGGGAGACCCAGGACUGAACUCUCAACAGAGGAUUGAGCAUCA
B10: chr20:63933867:63933968:+|3pUTR|ENSG00000101152|msi1|FALSE|unique (ssRNA)
RNA: GGGAGUUCUACAGUCCGACGAUCAUCAGAGUGGGCCCCUUGCCAGGUGGCUUUUCAGUUACAGAGUCCAGUGGACCAUUUUGUAGAACCAUGCAGCUCCCUGCGGAAGGUGGGGUAGGGUGGGAAAGAGGAGCAGGUCUGGAGCAACAGAGGAUUGAGCAUCA
B11: chr1:160214333:160214525:+|3pUTR|ENSG00000162734|msi1|FALSE|unique (ssRNA)
RNA: GGGAGUUCUACAGUCCGACGAUCCUACAGUGUUUUCCUUUGCACCGAUCCCCACCCCAAUUCAAUCCCGGAAGGGACUUACUUAGGAAACCCUUCUUUACUAGAUAUCCUGGCCCCCUGGGCUUGUGAACACCUCCUAGCCACCAACAGAGGAUUGAGCAUCA
B12: chr19:3536616:3536717:+|3pUTR|ENSG00000105325|msi1|total|mutant (ssRNA)
RNA: GGGAGUUCUACAGUCCGACGAUCACCGCCGCAGGGCCAGGCGGACGGCGUGAGGUUUGUGUUGGGGCUGGUUCUGCCCAUGCCCGGGGGUGGGGGAGCUCCCAGGACAGACCAGCCUUGUUUCUCAUGUAAUGCAGUGACGCUCAACAGAGGAUUGAGCAUCA
B13: chr17:50110931:50111032:+|3pUTR|ENSG00000005882|unk|FALSE|unique (ssRNA)
RNA: GGGAGUUCUACAGUCCGACGAUCUGUGCCCAGACAUGUGUGCUCAGGGUGGCUUUCUCCCUAGGACCUUCUGUGUAUAUAGUUAGUUUUAUAACCCUGAAUGCCCCCACCCUUCCCCUAAGCACACAGGGGUUAAAGCUGUGUCAACAGAGGAUUGAGCAUCA
B14: chr4:48579112:48579224:-|CDS|ENSG00000075539|unk|FALSE|bound_elsewhere (ssRNA)
RNA: GGGAGUUCUACAGUCCGACGAUCCUCUAUUGCCCUAGCUCGAUAGAUUUACAAACUUUAGCAGAAUGGAACUCUUCUCCUAUUAGCCACCAGUUUGAUGUGAUUAGUCCAUCACAUAUAUGGAUAUUUGCACAUGUGACCCAACAACAGAGGAUUGAGCAUCA
B15: ENSG00000136451:be:win_3701|3pUTR|ENSG00000136451|bound_else_gene|NA|bound_elsewhere_windowed (ssRNA)
RNA: GGGAGUUCUACAGUCCGACGAUCUCUCUGGUGGGCUGGCAGUCAUAAUUCACAAUUCAGACAGCCCAGGCUUCCUCCACAGUGGUCCAAGGAGCAGUCCUCAGUGGGGGCAGGUGUGGGCCCUACCCCUAAGCUAGAAUGUGGCAACAGAGGAUUGAGCAUCA
B16: ENSG00000107863:be:win_451|CDS|ENSG00000107863|bound_else_gene|NA|bound_elsewhere_windowed (ssRNA)
RNA: GGGAGUUCUACAGUCCGACGAUCUUGGAACUUAGUGUUAUGCCAAAAGAUGAAGACAUUCUCCAAGUGCUACAGUUUACAAAGGAUGUCACAGCACUGGCAUAUUCUCAAGAUGCCUACCUGAAAGGCAACGAAGCUUAUAGCCAACAGAGGAUUGAGCAUCA
B17: chr9:96387934:96388035:-|3pUTR|ENSG00000165244|msi1|total|mutant (ssRNA)
RNA: GGGAGUUCUACAGUCCGACGAUCAAUAUUUUGUAAAUAUGGACUGCACAGUACAGGGCCGAAAACUACAUAUUGUGGGAAGCCCGAUUUUGCAAGUUUAAUGCAUUCAUUGGAAGCAGUUCUCACAGGAAGCACUUUCUGAAUCAACAGAGGAUUGAGCAUCA
B18: chr20:32237940:32238012:+|3pUTR|ENSG00000101346|msi1_unk|FALSE|overlapping (ssRNA)
RNA: GGGAGUUCUACAGUCCGACGAUCUUUCAAAGAUACAAAUAUUUACAUAGUUUUAAUCAUGUAAUAUAUACAAUUUAAUGUCCUAGUGUUUUACUUAAUAGUGUAUCAUGUUUUCCCUGUUGGUAUGUAGCCUGGAUAAAUGCUCAACAGAGGAUUGAGCAUCA
B19: chr17:3662948:3663056:-|3pUTR|ENSG00000213977|unk|total|mutant (ssRNA)
RNA: GGGAGUUCUACAGUCCGACGAUCAGUUUGAUACAAAAUGUUUUUAUCGUACUCUUUGGAGAUGCCCAUUCUACUUUUGAAUUCCGCUUUUACUAAUUCGCAUCUGGAAGCUCAGCAAGUGCACAAGCCUUACUUUGGUUACCGCAACAGAGGAUUGAGCAUCA
B20: chr5:76617584:76618642:-|CDS|ENSG00000164220|control|control|control (ssRNA)
RNA: GGGAGUUCUACAGUCCGACGAUCUGAUGGCUUAUAUUUUAUAUAUCUCAUAGCUUUGUGCCUGGGUAGUCUUAAUAGUUGCUUAGAUCCAUUCCUUUAUUUUCUCAUGUCAAAAACCAGAAAUCACUCCACUGCUUACCUUACCAACAGAGGAUUGAGCAUCA
B21: chr4:168927217:168927233:+|3pUTR|ENSG00000129116|msi1_unk|total|mutant (ssRNA)
RNA: GGGAGUUCUACAGUCCGACGAUCAACCACCCAAAUGACCAAGGCAUAUACCGUAUUUGGAGGAAUCAGGGGUUUGGAAGGAGCCGGGAGGAGAAUGAAGGAAAAUGCAACCAGCAUGAUUACCGUGUGUUCAUUCCGAUAAAACAACAGAGGAUUGAGCAUCA
B22: ENSG00000198589:be:win_7401|CDS|ENSG00000198589|bound_else_gene|NA|bound_elsewhere_windowed (ssRNA)
RNA: GGGAGUUCUACAGUCCGACGAUCUUCUCAACUACUCAUAGAGCCCCAUCCUCCCAGAGGUUCUGCCAUGCAAGUGAGUCCAUUGAUGUUCACAGACAAAGCCCAGCAGGAUGUUAUCAUGGUCCUCAAGUUUCCCUCCAACUCCAACAGAGGAUUGAGCAUCA

molecular target: T1, UNK ZnF1-6 (called full-length); assay: nsRBNS (natural sequence RNA bind-n-seq); RBNS binding buffer (assumed for nsRBNS): 25 mM Tris pH 7.5, 150 mM KCl, 3 mM MgCl2, 0.01% Triton X-100, 500 ug/ml BSA, 20 U/ml SUPERase-In, 4 C; UNK is unkempt and MSI1 is Musashi-1; names of the RNAs are library labels; protein concentration not given here; high values mean tight binding

| Binder | binding signal [enrichment R] |
| --- | --- |
| B1 | 1.88 |
| B2 | 0.364 |
| B3 | 22 |
| B4 | 2.83 |
| B5 | 0.605 |
| B6 | 3.9 |
| B7 | 33.5 |
| B8 | 15.5 |
| B9 | 10.8 |
| B10 | 1.29 |
| B11 | 2.33 |
| B12 | 0.79 |
| B13 | 6.79 |
| B14 | 1.85 |
| B15 | 0.776 |
| B16 | 0.399 |
| B17 | 0.299 |
| B18 | 4.06 |
| B19 | 0.437 |
| B20 | 4.63 |
| B21 | 0.58 |
| B22 | 0.555 |
